Assay [1] in a line: binders of probe aFSTL3 on microarray, primary screen, stem cell growth factor project, biochemical, small-molecule microarray, fluorescence 635/667 (AID 1064).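 Also: measures binding of the biotinylated anti-FSTL3 antibody to printed compounds.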 The following applies: higher = more signal.
Assay [2] in a line: binders from COS7 lysate, DM2A8 probe, primary screen, torsin A project, cell lysate, small-molecule microarray, fluorescence 635/667 (AID 1065). The following applies: higher = more signal, COS7 lysate expressing mutant human TOR1A.
The nature of assay [3]: binders of probe aFGF2 on microarray, primary screen, stem cell growth factor project, biochemical, small-molecule microarray, fluorescence 635/667 (AID 1067).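 Also: measures binding of biotinylated aFGF2 protein to printed compounds on slides; z-score merges feature fluorescence and signal-to-noise across triplicate slides.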 The following applies: higher = more signal.
Assay [4] in a line: binders of probe aFGF10 on microarray, primary screen, stem cell growth factor project, biochemical, small-molecule microarray, fluorescence 635/667 (AID 1071).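 Also: score merges 667 nm spot intensity and signal to noise from triplicate slides.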 The following applies: higher = more signal.
Assay [5] has as its target Neurogenic locus notch homolog protein 2 (Homo sapiens) (UniProt Q04721). Kind of assay: Notch2 binders on small-molecule microarrays, primary screen, biochemical, small-molecule microarray, 635 nm fluorescence, stem cell growth factors (AID 1073). The following applies: Notch2 binding, higher = more signal.
The target in assay [6] is Pro-neuregulin-1, membrane-bound isoform (Homo sapiens) (UniProt Q02297). Kind of assay: NRG1 binders on small-molecule microarrays, primary screen, psychiatric disease protein project, biochemical, small-molecule microarray, fluorescence 635/667 (AID 1075).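 Also: score combines 667 nm spot fluorescence with signal to noise.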 The following applies: NRG1 binding, 635 nm fluorescence, higher = more signal.
In assay [7] the test system is Neuregulin-1 EGF-like domain. Kind of assay: binders of neuregulin-1 EGF-like domain, primary screen, biochemical, small-molecule microarray, 635 nm fluorescence (AID 1081).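 Also: binding of the protein to compounds printed on small-molecule microarray slides.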 The conditions noted are these: small-molecule microarray binding, higher = more signal.
Assay [8] in a line: FRG1 promoter luciferase signal modulators, primary screen, FRG1 inhibition for FSHD, cell-based, C2C12 myotubes, firefly/Renilla luciferase, luminescence (AID 1084). The following applies: higher = more signal, called active from +8 up or from −8 down.
Assay [9] is described as follows: binders of probe aFST on microarray, primary screen, stem cell growth factor project, biochemical, small-molecule microarray, fluorescence 635/667 (AID 1086).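 Also: score merges 667 nm fluorescence with signal-to-noise of each printed compound spot.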 The conditions noted are these: higher = more signal.
The nature of assay [10]: binders of probe aHhip on microarray, primary screen, stem cell growth factor project, biochemical, small-molecule microarray, fluorescence 635/667 (AID 1087).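 Also: score merges spot fluorescence at 667nm with spot signal to noise ratio.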 The following applies: higher = more signal.
Assay [11] relates to PRMT1 (protein arginine N-methyltransferase 1). Kind of assay: PRMT1 binders on small-molecule microarrays, primary screen, biochemical, small-molecule microarray, 635 nm fluorescence (AID 1088).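 Also: binding of Prmt1 protein to compounds spotted on small-molecule microarray slides.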 The following applies: small-molecule microarray binding, higher = more signal.
The nature of assay [12]: yeast growth modulation, basal conditions, primary screen, YJM789 clinical isolate, OD600, 24 h (AID 1089).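 Also: growth of clinical yeast isolate S. cerevisiae YJM 789 seeded 1000 cells per well; test concentration not given here.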 The following applies: S. cerevisiae YJM789 growth, higher = more signal, called active from +8 up or from −8 down.
A short description of assay [13]: fission yeast growth modulation, primary screen, strain 972, OD600, 24 h, no modulator (AID 1090).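 Also: basal condition with compound alone and no growth modifier present; test concentration not given here.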 The following applies: S. pombe 972 growth, higher = more signal, called active from +8 up or from −8 down.
The nature of assay [14]: S. cerevisiae growth modulation with rapamycin, primary screen, strain BY4716, OD600, 96 h (AID 1091). Also: test concentration not given here. The following applies: higher = more signal, called active from +8 up or from −8 down.
For assay [15], the target named is Torsin-1A-interacting protein 2 (Homo sapiens) (UniProt Q8NFQ8). Kind of assay: LULL1 binders on small-molecule microarray, primary screen, cell lysate, human LULL1 lysate, 635/667 nm fluorescence (AID 1092).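 Also: probe is lysate of COS7 cells overexpressing human LULL1; score merges per-feature 667 nm fluorescence with signal-to-noise.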 The conditions noted are these: hLULL1 lysate binding, 635 nm fluorescence, higher = more signal.
Assay [16] can be described thus: E. coli growth modulation, two-sided OD650, primary screen, E. coli filamentation project, strain DRC41, 24 h (AID 1093).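 Also: MC1000 strain lacking acrAB efflux and sulA so SOS filamentation is blocked; test concentration not given here.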 The following applies: OD650, 24 h, higher = more signal, called active from +8 up or from −8 down.
The nature of assay [17]: small-molecule microarray binders of probe aLefty2, primary screen, biochemical, biotinylated probe, 635/667 nm fluorescence (AID 1094).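 Also: score merges spot fluorescence near 667 nm with spot signal-to-noise ratio.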 The following applies: higher = more signal.
Assay [18] deals with Noggin (protein binding on small-molecule microarray). The experiment in a line: Noggin binders on small-molecule microarray, primary screen, biochemical, 635/667 nm fluorescence (AID 1095).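 Also: score merges 667 nm feature fluorescence with signal to noise over triplicate slides.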 The following applies: 635 nm fluorescence, higher = more signal.
For assay [19], the target named is Neurogenic locus notch homolog protein 3 (Homo sapiens) (UniProt Q9UM47). The experiment in a line: NOTCH3 binders on small-molecule microarray, primary screen, biochemical, 635/667 nm fluorescence (AID 1096). The conditions noted are these: NOTCH3 binding, 635 nm fluorescence, higher = more signal.
A short description of assay [20]: small-molecule microarray binders of probe aEGFR, primary screen, biochemical, biotinylated probe, 635/667 nm fluorescence (AID 1097).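 Also: probe is a biotinylated anti-EGFR antibody binding compounds printed on slides; score combines fluorescence near 667 nm and signal to noise of each spot.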 The following applies: higher = more signal.

Data on 4 compounds can be found in PubChem BioAssay.

Values joined by “and” are separate entries in the source; they are usually repeats but may differ in a detail not shown here. Equal values may be shown once. Active and inactive are the calls of the source.

Neurogenic locus notch homolog protein 2 (Homo sapiens), sequence (Q04721 whole entry, looked up, canonical isoform): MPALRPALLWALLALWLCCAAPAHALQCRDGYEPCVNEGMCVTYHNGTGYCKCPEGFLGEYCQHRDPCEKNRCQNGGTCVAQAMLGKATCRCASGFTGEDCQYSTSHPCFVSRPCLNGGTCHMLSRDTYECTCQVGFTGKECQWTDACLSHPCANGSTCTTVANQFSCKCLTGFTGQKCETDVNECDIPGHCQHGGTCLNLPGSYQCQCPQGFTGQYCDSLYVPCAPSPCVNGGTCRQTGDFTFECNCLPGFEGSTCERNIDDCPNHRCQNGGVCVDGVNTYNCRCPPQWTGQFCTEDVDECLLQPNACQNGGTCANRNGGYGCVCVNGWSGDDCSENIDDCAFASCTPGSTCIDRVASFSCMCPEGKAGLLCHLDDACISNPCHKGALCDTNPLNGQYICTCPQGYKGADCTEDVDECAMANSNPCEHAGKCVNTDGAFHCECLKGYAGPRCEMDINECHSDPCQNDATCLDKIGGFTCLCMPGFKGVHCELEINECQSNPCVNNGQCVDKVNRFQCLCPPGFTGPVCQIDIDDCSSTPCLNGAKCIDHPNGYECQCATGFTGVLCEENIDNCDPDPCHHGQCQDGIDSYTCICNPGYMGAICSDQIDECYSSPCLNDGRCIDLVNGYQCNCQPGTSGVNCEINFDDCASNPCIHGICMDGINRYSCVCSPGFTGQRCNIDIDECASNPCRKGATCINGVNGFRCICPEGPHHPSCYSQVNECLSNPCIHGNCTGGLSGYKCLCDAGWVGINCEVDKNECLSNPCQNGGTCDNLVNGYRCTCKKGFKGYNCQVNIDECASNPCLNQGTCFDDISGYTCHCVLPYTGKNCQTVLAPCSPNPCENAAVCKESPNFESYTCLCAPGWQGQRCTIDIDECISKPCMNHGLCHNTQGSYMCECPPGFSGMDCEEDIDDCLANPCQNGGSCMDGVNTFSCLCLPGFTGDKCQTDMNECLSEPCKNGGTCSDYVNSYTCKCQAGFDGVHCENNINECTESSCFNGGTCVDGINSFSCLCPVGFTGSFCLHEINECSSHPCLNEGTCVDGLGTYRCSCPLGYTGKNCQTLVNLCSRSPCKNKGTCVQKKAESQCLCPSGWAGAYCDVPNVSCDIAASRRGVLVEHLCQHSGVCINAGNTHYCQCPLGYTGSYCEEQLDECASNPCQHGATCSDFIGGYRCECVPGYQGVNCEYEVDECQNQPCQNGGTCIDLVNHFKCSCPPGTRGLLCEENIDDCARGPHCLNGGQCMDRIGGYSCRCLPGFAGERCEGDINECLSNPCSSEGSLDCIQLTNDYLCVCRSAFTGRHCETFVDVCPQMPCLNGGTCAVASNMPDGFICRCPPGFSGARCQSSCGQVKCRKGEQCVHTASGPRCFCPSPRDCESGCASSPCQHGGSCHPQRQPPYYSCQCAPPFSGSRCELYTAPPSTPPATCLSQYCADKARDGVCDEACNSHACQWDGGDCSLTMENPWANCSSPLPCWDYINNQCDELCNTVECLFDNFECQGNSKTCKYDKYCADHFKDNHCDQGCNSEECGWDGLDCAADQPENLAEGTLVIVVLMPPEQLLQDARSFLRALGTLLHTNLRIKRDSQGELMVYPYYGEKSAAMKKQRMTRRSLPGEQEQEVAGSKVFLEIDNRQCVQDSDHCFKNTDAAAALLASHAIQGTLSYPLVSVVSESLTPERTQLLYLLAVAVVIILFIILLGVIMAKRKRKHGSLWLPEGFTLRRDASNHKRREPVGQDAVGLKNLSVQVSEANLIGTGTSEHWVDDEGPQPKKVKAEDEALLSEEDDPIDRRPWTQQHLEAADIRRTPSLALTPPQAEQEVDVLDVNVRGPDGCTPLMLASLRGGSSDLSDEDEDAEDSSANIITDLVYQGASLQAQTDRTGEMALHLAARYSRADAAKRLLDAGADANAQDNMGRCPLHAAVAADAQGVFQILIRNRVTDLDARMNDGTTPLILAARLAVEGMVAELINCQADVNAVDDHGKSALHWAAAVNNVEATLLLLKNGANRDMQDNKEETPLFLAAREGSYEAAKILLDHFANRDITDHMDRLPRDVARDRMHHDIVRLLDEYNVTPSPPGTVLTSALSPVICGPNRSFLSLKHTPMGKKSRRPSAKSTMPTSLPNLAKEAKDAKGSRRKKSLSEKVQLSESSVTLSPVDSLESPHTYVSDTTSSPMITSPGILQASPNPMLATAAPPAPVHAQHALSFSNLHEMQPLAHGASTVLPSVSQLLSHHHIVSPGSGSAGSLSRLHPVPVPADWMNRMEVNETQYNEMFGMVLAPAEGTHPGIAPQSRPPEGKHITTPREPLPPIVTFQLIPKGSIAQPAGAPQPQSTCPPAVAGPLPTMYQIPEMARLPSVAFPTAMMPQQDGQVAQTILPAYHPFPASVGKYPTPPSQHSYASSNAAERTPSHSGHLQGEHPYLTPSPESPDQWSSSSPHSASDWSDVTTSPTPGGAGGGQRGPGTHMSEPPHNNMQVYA
Neurogenic locus notch homolog protein 3 (Homo sapiens), sequence (Q9UM47 whole entry, looked up): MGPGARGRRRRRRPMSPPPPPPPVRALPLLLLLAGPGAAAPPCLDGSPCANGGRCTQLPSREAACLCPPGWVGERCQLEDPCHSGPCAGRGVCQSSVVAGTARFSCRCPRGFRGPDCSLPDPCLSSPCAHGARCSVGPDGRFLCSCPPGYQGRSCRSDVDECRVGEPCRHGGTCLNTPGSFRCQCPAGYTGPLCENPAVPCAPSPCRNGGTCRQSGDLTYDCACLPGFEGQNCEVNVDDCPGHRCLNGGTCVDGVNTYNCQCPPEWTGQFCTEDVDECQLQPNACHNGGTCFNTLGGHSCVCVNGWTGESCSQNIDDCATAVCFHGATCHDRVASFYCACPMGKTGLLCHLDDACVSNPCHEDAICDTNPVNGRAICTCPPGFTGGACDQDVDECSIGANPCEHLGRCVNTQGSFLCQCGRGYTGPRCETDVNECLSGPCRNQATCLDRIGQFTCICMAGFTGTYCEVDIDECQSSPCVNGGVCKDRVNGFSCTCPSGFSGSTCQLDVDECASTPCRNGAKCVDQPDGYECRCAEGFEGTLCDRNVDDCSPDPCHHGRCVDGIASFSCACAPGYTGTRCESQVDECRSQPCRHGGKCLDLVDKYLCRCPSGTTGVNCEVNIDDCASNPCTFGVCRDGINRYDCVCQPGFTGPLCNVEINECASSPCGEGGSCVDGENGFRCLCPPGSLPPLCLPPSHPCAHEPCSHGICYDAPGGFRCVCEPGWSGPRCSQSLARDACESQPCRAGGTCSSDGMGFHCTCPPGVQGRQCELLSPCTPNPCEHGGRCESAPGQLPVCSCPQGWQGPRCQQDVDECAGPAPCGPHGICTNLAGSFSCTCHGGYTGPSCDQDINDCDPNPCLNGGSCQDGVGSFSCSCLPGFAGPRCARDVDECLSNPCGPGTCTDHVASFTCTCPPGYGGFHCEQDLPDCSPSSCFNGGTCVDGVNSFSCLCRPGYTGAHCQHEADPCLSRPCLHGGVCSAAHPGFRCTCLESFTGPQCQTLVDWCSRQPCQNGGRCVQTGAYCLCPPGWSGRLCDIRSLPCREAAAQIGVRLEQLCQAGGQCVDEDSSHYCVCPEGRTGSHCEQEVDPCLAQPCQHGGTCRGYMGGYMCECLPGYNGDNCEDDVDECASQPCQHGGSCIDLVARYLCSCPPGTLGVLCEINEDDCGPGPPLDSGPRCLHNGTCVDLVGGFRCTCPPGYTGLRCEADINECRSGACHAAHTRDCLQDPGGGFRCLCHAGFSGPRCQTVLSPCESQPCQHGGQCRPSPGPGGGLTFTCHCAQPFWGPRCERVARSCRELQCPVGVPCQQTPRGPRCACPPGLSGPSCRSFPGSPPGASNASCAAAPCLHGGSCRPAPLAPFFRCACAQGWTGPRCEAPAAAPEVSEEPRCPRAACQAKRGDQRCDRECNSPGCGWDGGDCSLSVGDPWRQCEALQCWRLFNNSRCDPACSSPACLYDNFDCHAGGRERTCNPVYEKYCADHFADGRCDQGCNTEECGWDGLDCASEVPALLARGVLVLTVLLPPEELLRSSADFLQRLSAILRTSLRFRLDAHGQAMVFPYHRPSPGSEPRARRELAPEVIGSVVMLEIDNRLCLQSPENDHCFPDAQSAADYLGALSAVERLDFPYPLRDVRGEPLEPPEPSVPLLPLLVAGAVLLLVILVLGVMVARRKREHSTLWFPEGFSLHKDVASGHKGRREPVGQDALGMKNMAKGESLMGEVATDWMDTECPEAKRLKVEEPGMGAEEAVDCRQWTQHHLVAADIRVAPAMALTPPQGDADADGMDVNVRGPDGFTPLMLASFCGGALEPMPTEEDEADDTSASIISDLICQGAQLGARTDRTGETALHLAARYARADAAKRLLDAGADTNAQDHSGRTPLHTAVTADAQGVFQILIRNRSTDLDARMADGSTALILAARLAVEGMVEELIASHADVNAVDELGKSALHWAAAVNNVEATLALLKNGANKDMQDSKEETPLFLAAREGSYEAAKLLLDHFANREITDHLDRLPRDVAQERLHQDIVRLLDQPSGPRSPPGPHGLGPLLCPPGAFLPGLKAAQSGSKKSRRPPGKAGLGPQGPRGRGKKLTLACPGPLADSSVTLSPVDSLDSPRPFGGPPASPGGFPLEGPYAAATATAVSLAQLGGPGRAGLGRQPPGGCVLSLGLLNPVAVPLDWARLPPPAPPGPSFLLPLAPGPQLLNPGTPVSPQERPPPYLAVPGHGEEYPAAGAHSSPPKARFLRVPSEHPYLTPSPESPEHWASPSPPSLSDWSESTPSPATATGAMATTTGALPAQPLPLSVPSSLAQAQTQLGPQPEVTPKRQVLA

Consider `Cc1ccc(S(=O)(=O)N[C@H]2COC(=O)[C@@H](Cc3ccccc3)NC(=O)[C@@H](C)COC(=O)CC=C[C@@H]2C)cc1`, for which the composite z-score in [1] is -0.547 and -0.267; in [2], 0.811 and 0.656; in assay [3], -0.177 and -0.145; in assay [4], 0.0514 and 0.209; in assay [5], -0.311 and 0.0627; in [6], -0.355 and -0.215. Also, the composite z-score in assay [7] was -0.721 and 0.219; in assay [9] it was -0.169 and -0.0364; in assay [10], -0.429 and -0.0994; in assay [11] it was -0.0829 and 1.56; in assay [15], -0.872 and 0.969; in assay [17], -0.212 and -0.0726. For the same compound, the composite z-score in assay [18] is 0.3 and 0.541; in assay [19] it was -0.587 and 0.629; in assay [20], -0.0952 and -0.0661. Further, the z-score in assay [8] was 1.23 (inactive) and 1.04 (inactive); in assay [12], -0.248 (inactive) and -0.666 (inactive); in assay [13] it was 0.209 (inactive) and 0.195 (inactive); in assay [14] it was -0.342 (inactive) and -0.348 (inactive); in assay [16] it was 0.205 (inactive) and 0.134 (inactive).

Consider `CCCCN1CC=CC23O[C@@H]4C=CCCOC(=O)C4[C@H]2C(=O)N(C(C)CO)[C@@H]3C1=O` (stereo not given in full), for which the composite z-score is 0.385 and 0.252 in [1]; -0.371 and 0.204 in assay [2]; -0.0753 and -0.135 in assay [3]; -0.228 and 0.292 in assay [4]; -0.921 and -0.936 in assay [5]; 1.1 and 0.324 in [6]. For the same compound, the composite z-score in [7] was 0.839 and 1.04; in [9] it was -0.337 and 0.104; in [10] it was -0.137 and 0.251; in [11], 0.275 and -0.575; in assay [15], 3.12 and -0.0307; in [17], -0.179 and -0.0421. Also, the composite z-score was -0.72 and -0.244 in assay [18]; -0.391 and -0.4 in [19]; -0.221 and 0.0329 in [20]. The z-score in assay [8] is 0.489 (inactive) and -0.469 (inactive); in assay [12], -0.601 (inactive) and 1.38 (inactive); in [13] it was -0.158 (inactive) and 1.52 (inactive); in assay [14] it was -0.164 (inactive) and 0.868 (inactive); in assay [16] it was -0.164 (inactive) and 0.287 (inactive).

Turning to `C=CCN(CCCCC)C(=O)C1N(c2ccc(CCO)cc2)C(=O)C2C(C(=O)O)C3C=CC21O3` (stereo not given), the composite z-score was -0.152 and 0.561 in [1]; -0.875 and -0.415 in assay [2]; -0.154 and -0.179 in [3]; -0.808 and -0.367 in [4]; -2.12 and -2.03 in [5]; -0.638 and -0.72 in [6]. In addition, the composite z-score was -0.465 and -0.307 in [7]; -0.623 and -0.681 in assay [9]; -0.4 and -0.175 in assay [10]; -0.303 and -0.476 in [11]; -0.379 and 0.173 in [15]; -0.0374 and 0.699 in [17]. The composite z-score in assay [18] was -1.73 and -1.08; in [19], -0.636 and -0.651; in assay [20] it was -0.233 and -0.145. In addition, the z-score is 1.51 (inactive) and 1.3 (inactive) in assay [8]; 0.0099 (inactive) and -0.194 (inactive) in assay [12]; -0.804 (inactive) and 0.336 (inactive) in [13]; -0.231 (inactive) and -0.137 (inactive) in [14]; 0.287 (inactive) and 1.11 (inactive) in [16].

With `CN1C(=O)C2CC=C([C@H]3Oc4ccccc4S(=O)(=O)N4CCC[C@@H]34)CC2C1=O` (stereo not given in full), the composite z-score in assay [1] was -0.203 and -0.0284; in [2], 0.157 and 0.0061; in assay [3], -0.133 and -0.149; in assay [4] it was 0.0694 and -0.0366; in [5], -1.05 and -0.369; in [6], 0.75 and -0.641. Further, the composite z-score in [7] is 0.151 and -0.561; in assay [9], -0.311 and -0.365; in [10], -0.0645 and -0.123; in assay [11] it was -0.525 and -1.12; in [15] it was -0.781 and -0.674; in assay [17], -0.163 and -0.0719. The composite z-score in assay [18] was -0.487 and 0.281; in [19], -0.977 and -1.16; in assay [20] it was -0.199 and -0.165. Further, the z-score in [8] was 0.74 (inactive) and 1.05 (inactive); in assay [12] it was -0.243 (inactive) and 0.235 (inactive); in [13] it was 0.0646 (inactive) and 0.0942 (inactive); in [14], 0.579 (inactive) and 0.0211 (inactive); in [16], 0.108 (inactive) and -0.089 (inactive).
